# TSHR antagonist: human thyrotropin receptor antagonism; activity change, negative = inhibition, % at 11.5 µM; 330,000 compounds, 0.2% hits; TSHR-expressing cells, TSH-stimulated cAMP HTRF, 2 h; hits give low values; P16473;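 active = activity change below a set negative limit, meaning inhibition stronger than a set level, cut at about -70% in these data; inconclusive = activity change between two set negative limits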
#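 Inhibition of cAMP made by TSHR-expressing cells under TSH stimulation (4nM final, EC80; 2 h, 37 deg C) is quantified with a one-step lysis HTRF kit, anti-cAMP cryptate versus cAMP-d2.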
# Vif-APOBEC3F blk: inhibitors of Vif-A3F interaction; HeLa A3F-eYFP + Vif (tagged APOBEC3F with the HIV-1 protein that degrades it), YFP fluorescence increase; AID 602313; 390,000 compounds, 0.2% hits; Potency, µM (titrated, usually from 46.1 µM); note: nearly all actives have a fitted effect of over 65% in size
#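 Fluorescence increase (Ex 488/Em 500-530) after overnight compound treatment at 37 deg C flags inhibition of Vif-driven A3F-eYFP loss in stable HeLa A3F-eYFP/Vif cells seeded overnight beforehand.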
# PLK1 PBD block: inhibitors of human PLK1 polo-box domain binding; P53350; Plk1 PBD binding of FITC phosphopeptide, fluorescence polarization; Potency, µM, usual class: inhibitors; 360,000 compounds, 2.8% hits; AID 720504; note: series mostly up to about 57 µM; nearly all actives have a fitted effect of over 65% in size
# Target sequence (P53350 whole entry, looked up, the tested form may be a part): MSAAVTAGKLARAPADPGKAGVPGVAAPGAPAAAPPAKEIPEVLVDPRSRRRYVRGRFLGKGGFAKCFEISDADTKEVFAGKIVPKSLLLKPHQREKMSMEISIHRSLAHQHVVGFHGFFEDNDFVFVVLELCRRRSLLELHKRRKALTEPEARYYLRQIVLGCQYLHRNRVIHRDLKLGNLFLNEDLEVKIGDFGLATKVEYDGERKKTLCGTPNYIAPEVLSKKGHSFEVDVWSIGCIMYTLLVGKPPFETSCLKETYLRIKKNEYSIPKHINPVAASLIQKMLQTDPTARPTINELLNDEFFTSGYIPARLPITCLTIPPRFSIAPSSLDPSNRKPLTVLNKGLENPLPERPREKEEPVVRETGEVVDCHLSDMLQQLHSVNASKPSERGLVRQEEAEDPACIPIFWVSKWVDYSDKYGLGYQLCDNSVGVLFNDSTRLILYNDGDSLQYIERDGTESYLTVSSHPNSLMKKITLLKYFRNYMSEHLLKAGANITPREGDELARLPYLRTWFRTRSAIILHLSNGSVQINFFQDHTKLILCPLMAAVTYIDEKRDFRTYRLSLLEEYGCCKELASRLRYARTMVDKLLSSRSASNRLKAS
# VDR inhibitor: inhibitors of human vitamin D receptor | VDR-SRC2-3 peptide fluorescence polarization, 2 h | 400,000 compounds, 0.93% hits | AID 504847 | Potency, µM, most hits filed as inhibitors
#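 Fluorescence polarization assay measuring small-molecule disruption of VDR binding to the coregulator peptide SRC2-3. Compounds were pin-transferred (23 nl) into the reagent mix and incubated 2 h at room temperature before reading.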
# Vif-APOBEC3G blk: blocks the Vif interaction with human APOBEC3G. Q9HC16. HeLa A3G-eYFP + Vif (tagged APOBEC3G with the HIV-1 protein that degrades it), YFP fluorescence, overnight. Potency, µM (highest dose often 46.1 µM), hits mostly inhibitors. 410,000 compounds, 0.076% hits; note: nearly all actives have a fitted effect of over 60% in size
#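 Read-out is eYFP fluorescence (Ex 488/Em 500-530) from Vif-expressing HeLa A3G-eYFP cells; more signal means A3G escaped Vif-mediated degradation. Cells plated overnight, compound pinned in, incubated overnight at 37 deg C.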
# Hits are given with their value; 0 = inactive; ? = inconclusive; - = not tested or not shown. Hits are enriched below; roughly 3.1% of the tested compounds scored in any of these assays. Unless noted, calls come from the whole dose curve; as a rule, active = well fitted curve in the direction sought with a large enough effect; inconclusive = small, poorly fitted or top-dose-only effect, or another doubt; inactive = no such curve, though single readings can be large; an effect the other way counts as inactive or inconclusive.
SMILES,TSHR antagonist,Vif-APOBEC3F blk,PLK1 PBD block,VDR inhibitor,Vif-APOBEC3G blk
Cc1ccc(-c2ccnc3nc(-n4cccc4)nn23)o1,0,0,4.7µM,?,0
Cc1ccccc1OCc1nc2ccccc2[nH]1,0,0,27µM,0,0
N#CCC(=O)N/N=C/c1ccc(N2N=C(c3ccccc3)CC2c2ccccc2)cc1 (configuration not stated),0,6.3µM,0,0,?
O=C(CC1CC2CCC1C2)Nc1nc(-c2ccccn2)cs1 (configuration not stated),0,13µM,?,0,0
O=C(NCC1CCCO1)C(=O)N/N=C/c1ccccc1C(=O)O (configuration not stated),0,0,27µM,0,0
CC(=O)N1CCc2c(sc(NC(=O)c3ccc([N+](=O)[O-])o3)c2C#N)C1,0,0,24µM,?,0
CCOC(=O)C1=C(C)OC(N)=C(C#N)C1c1c(C)nn(-c2ccccc2)c1Cl (configuration not stated),0,0,0,71µM,0
COc1ncc2nc(-c3ccc(F)cc3)c(=O)n(-c3ccccc3)c2n1,-,-,-,0,-
CC1CCN(c2ccc(-c3nc(C(C)C)no3)cc2[N+](=O)[O-])CC1,-,0,-,0,0
Cc1ccc(S(=O)(=O)N2c3ccccc3NC(=O)CC2C)cc1 (configuration not stated),0,0,0,0,0
C/C(=N/NC(=O)CNC(=O)c1ccccc1F)c1ccc2c(c1)CCCC2,0,0,8.4µM,0,0
CCN(CC(=O)NCc1ccc(F)cc1)C(=O)/C=C/c1ccc(OC)c(S(=O)(=O)NC(C)C)c1,0,0,0,0,2.8µM
COc1ccc(-c2cn(-c3ccc(C)c(C)c3)c(=S)[nH]2)cc1OC,0,0,30µM,0,0
O=C(Nc1ccc(F)cc1F)c1cncc(Br)c1,0,0,0,0,0
CN1CCN(c2ccnc(-c3ccccc3C(F)(F)F)n2)CC1,-,-,-,0,-
CCCN1CCc2c(sc(NC(=S)NC(=O)c3ccccc3)c2C#N)C1,0,25µM,7.5µM,?,0
CCOC(=O)c1sc(NC(=O)CSc2n[nH]c(-c3ccncc3)n2)c(C#N)c1C,-75,0,0,0,0
CCCOc1ccc(CSc2ncn[nH]2)cc1,0,0,2.7µM,?,0
COc1ccc(-c2nnc(SCc3ccccn3)n2C)cc1,0,0,29.9µM,0,0
COc1ccccc1NS(=O)(=O)c1cc(NC(=O)c2ccncc2)ccc1N1CCOCC1,0,0,13.4µM,0,0
N#Cc1nc(N(c2ccccc2)c2ccccc2)nc(-n2cccc2)n1,-,-,-,0,0
Cc1ccc(N2CCN(C(=O)c3c(C)oc4ncn(CC(C)C)c(=O)c34)CC2)c(C)c1,-,0,-,0,0
COc1cc2c(cc1OC)C(c1oc(-c3ccc(-c4cc(Cl)ccc4Cl)o3)cc1C)=NCC2,-,-,-,-,0
COc1ccc(OC)c(CCNC(=O)C(C)n2nc(C)c3c(C)n(-c4ccc(C)cc4)nc3c2=O)c1 (configuration not stated),0,0,0,0,0
O=C(CSc1nc2ccccc2n1CC(=O)N1CCCCC1)N1CCCCC1,0,0,0,0,0
SMILES,TSHR antagonist,Vif-APOBEC3F blk,PLK1 PBD block,VDR inhibitor,Vif-APOBEC3G blk
COc1ccc(-n2cc(-c3ccc(Cl)cc3)[nH]c2=S)cc1,0,0,0,0,0
COC(=O)C1=C(C)NC(C)=C(C(=O)OCCNCc2ccccc2)C1c1cccc([N+](=O)[O-])c1 (configuration not stated),-,-,-,0,-
COc1ccc(CNC(=O)c2cc3cc(S(=O)(=O)N4CCCCC4)ccc3n2C)c(OC)c1,-,0,-,0,0
Cc1ccc(C(=O)Nc2nc(-c3cccnc3)cs2)o1,0,0,?,0,0
CCn1c(=O)n(CC)c2cc(N3CCCC3)c(NC(=O)c3ccccc3F)cc21,0,0,24µM,0,0
Cc1ccc(NC(=O)c2c(NC(=O)c3ccc(F)cc3)sc3c2CCCC3)cc1C,-,0,-,79µM,0
CCN(CC)C(=O)C[n+]1ccc(C(N)=O)cc1,0,0,27µM,0,0
CC(C)NC(=O)c1cc(-c2ccco2)nn1-c1ccc(Cl)cc1,0,0,0,?,0
O=[N+]([O-])c1cccc(-c2nc(-c3ccccc3)no2)c1,0,0,18.9µM,0,0
CCN1CCN(C(c2cccc(OC)c2)c2sc3nc(C)nn3c2O)CC1 (configuration not stated),0,0,0,0,0
CC1(C)Cc2c(sc(NC(=O)c3ccccc3)c2C(=O)O)CO1,0,0,13µM,0,0
O=C(c1cccc(Cl)c1)N1CCC(c2nc3c(nnn3Cc3ccc(F)cc3F)c(=O)[nH]2)CC1,-,0,-,0,0
Cc1ccc(CCNC(=O)c2sc3nc4n(c(=O)c3c2C)CCC4)cc1,0,0,11µM,?,0
COc1ccc(CCSc2n[nH]c(C(C)C)n2)cc1,-,-,-,-,0
COc1ccc(CCNC(=O)CCn2c(=O)c3ccccc3n(CC(=O)Nc3ccccc3F)c2=O)cc1OC,-,0,-,0,0
COc1c2c(cc3c1C(CC(O)Cc1ccccc1)N(C)CC3)OCO2 (configuration not stated),0,0,0,0,0
CCOC(=O)C1=C(CC)Nc2ccccc2N=C1NC(=O)c1ccc(S(=O)(=O)N(C)C)cc1,0,0,2.7µM,0,0
CCC(Sc1nc(-c2ccccc2F)nc2c1Cc1c(CO)cnc(C)c1O2)C(=O)Nc1cc(C)ccc1C (configuration not stated),-,0,-,0,0
Cc1cc(C)c(OCC(=O)Nc2nc(-c3ccccn3)cs2)c(C)c1,0,?,0,0,0
COc1ccc(NC(=O)C(=O)NCC(c2cccnc2)N2CCc3ccccc3C2)cc1 (configuration not stated),-,0,-,0,0
CCCCCOc1ccc(CSc2n[nH]c(C)n2)cc1,0,0,30µM,?,0
C=C1CC(Cn2cc(Br)c(=O)[nH]c2=O)(c2ccc(-c3ccccc3)cc2)OC1=O (configuration not stated),-,0,23.8µM,?,0
O=c1c(CCc2ccccc2)nc2cnc(N3CCNCC3)nc2n1Cc1ccc(F)cc1,-,-,-,0,-
CCCCCCNC(=O)N[C@@H](C(=O)NCCC[C@H]1CN2C(=NC[C@@H]2Cc2ccccc2)N1CCc1cccc(OC)c1)C(C)C,0,0,1.5µM,?,0
[O-]/[N+](=C/c1ccco1)c1ccccc1,0,0,0,0,0
SMILES,TSHR antagonist,Vif-APOBEC3F blk,PLK1 PBD block,VDR inhibitor,Vif-APOBEC3G blk
Nc1[nH]c(=S)[nH]c(=O)c1N=O,-,-,-,-,0
Cc1ccccc1-c1cc(N2CCNCC2)ncn1,-,-,-,45µM,-
Cc1cc2ccccc2n1-c1ccc(C(=O)N2CCCCC2)s1,-,0,-,0,0
CC1=C(C(N)=O)S(=O)(=O)c2ccccc21,0,0,21µM,?,0
C=CCN(CC=C)C(=S)NC(=O)/C=C/c1ccc(C)cc1,0,0,0,0,0
CC(C)(C)n1ncc2c(=O)n(Cc3cccc(-c4ccccc4)c3)cnc21,-,-,-,-,0
O=C(NN=Cc1ccccc1C(=O)O)C(=O)NN=Cc1ccccc1C(=O)O,-,0,0,0,0

# From PubChem BioAssay
